Sampled rows, rich in hits. Any-hit rate of the full collection: about 0.5%.
phage Ecoli inh = growth loss of phage-infected E. coli, primary screen, RecBCD inhibitor project, absorbance, with phage, HTS; inhibition, % at 11.9 µM; 0.26% of 360,000 active; AID 651602, 2012; in the data active = inhibition above about 11%
Tat export inh = E. coli Tat export inhibitors, primary screen, MC4100, TorA-mCherry reporter, fluorescence, single point; AID 488895, 2010; inhibition, % at 10 µM; 0.036% of 340,000 active;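 active = mean replicate inhibition at least 50% and at least half of replicates individually reaching 50%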;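 note: exported cargo escapes ClpAP degradation while cytoplasmic cargo is degraded and loses fluorescence; 0% = median of neutral control wells and 100% = median of NaSCN control wells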
AddAB inh = growth inhibition of E. coli expressing H. pylori AddAB, primary screen, AddAB inhibitor project, absorbance; AID 435030, 2010; inhibition, % at 11.9 µM; 0.29% of 330,000 active; in the data active = inhibition above about 12%;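 note: 0% = vehicle wells of infected cells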
E coli growth-1 = E. coli V3065 growth inhibition, primary screen, counter-screen for AddAB inhibitor project, absorbance, OD600. AID 449728, 2010. 0.27% of 330,000 active. inhibition, % at 11.9 µM. 18 h;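 active = inhibition above the campaign's mean inhibition across all tested compounds plus 3 SD, cut at about 9.9% in these data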;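 note: uninfected addAB+ strain grown without phage in ampicillin broth; 0% = DMSO wells and 100% = ciprofloxacin 0.95 µg/ml wells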
E coli growth-2 = E. coli growth inhibition, primary screen, OD600; Escherichia coli growth, 23 h; active compounds read low; OD600 absorbance (test concentration not listed); 0.21% of 330,000 active; AID 1053175, 2014;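 active = OD600 absorbance below the run mean of sample wells minus 3.6 SD, in any replicate, cut at about 0.56 in these data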
AddAB conf = growth loss of phage-infected E. coli expressing H. pylori AddAB, confirmation, AddAB inhibitor project, absorbance, E. coli V3065, T4 phage, triplicate; shares compounds with AddAB inh; OD; T4 phage with gene 2 nonsense mutations; inhibition, % at 11.9 µM; 64% of 880 active;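 active = mean inhibition above a set limit taken from the earlier primary screen, cut at about 13% in these data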;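 note: higher means less bacterial growth since AddAB block lets phage replicate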
RecBCD counter = growth loss of RecBCD+ E. coli with mutant T4 phage, counter-screen for AddAB inhibitor project, absorbance, V66 E. coli | shares compounds with AddAB inh | OD growth | inhibition, % at 11.9 µM | 73% of 880 active | AID 488955, 2010;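 active = mean inhibition above the mean of solvent-only control wells plus 3 SD, cut at about 4% in these data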;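 note: optical density read after an 18 h incubation at 37 °C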
Bact viability = bacterial viability inhibition counter-screen, confirmation, counter-screen for AddAB inhibitor project, absorbance | shares compounds with AddAB inh | absorbance (AddAB counterscreen) | inhibition, % at 11.9 µM | 35% of 880 active | AID 488956, 2010; in the data active = inhibition above about 25%
RecBCD conf = growth loss of phage-infected RecBCD+ E. coli, confirmation, RecBCD inhibitor project, absorbance, E. coli V66, T4 gene 2 phage. 45% of 890 active. shares compounds with phage Ecoli inh. AID 651982, 2013. E. coli V66 + T4 2- phage, growth OD. inhibition, % at 11.9 µM;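 active = mean inhibition over triplicates exceeding the hit threshold derived in the original primary screen, cut at about 11% in these data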
Ecoli viability = E. coli viability inhibition, counter-screen for RecBCD inhibitor project, absorbance, high throughput; 29% of 890 active; shares compounds with phage Ecoli inh; AID 651983, 2013; absorbance (OD) growth; inhibition, % at 11.9 µM; in the data active = inhibition above about 20%;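 note: E. coli strain V66 grown with compound alone and no phage infection; 0% = bacteria with DMSO vehicle only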
AddAB phage OD = growth loss of phage-infected AddAB-carrying E. coli, confirmation, counter-screen for RecBCD inhibitor project, absorbance, E. coli V3065, T4 phage | shares compounds with phage Ecoli inh | E. coli expressing H. pylori AddAB + T4 phage, OD growth; gene 2 mutant T4, recBCD-deleted host | inhibition, % at 11.9 µM | 45% of 890 active;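 active = mean inhibition above the solvent-only control wells' mean plus 3 SD, cut at about 22% in these data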;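 note: higher means less bacterial growth from phage killing when AddAB is blocked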
Numbers without * were called inactive.

What do the screens show for `Nc1nc(N)c2cc(Sc3ccc4ccccc4c3)ccc2n1`?
phage Ecoli inh: 63*; AddAB inh: 98*; E coli growth-1: 102*; E coli growth-2: 0.079*; AddAB conf: 98*; RecBCD counter: 72*; Bact viability: 94*; RecBCD conf: 70*; Ecoli viability: 65*; AddAB phage OD: 95*

What do the screens show for `CCN(CC)c1ccc(/C=N/NC(=O)c2nnn(-c3nonc3N)c2C(C)C)c(O)c1`?
phage Ecoli inh: 11*; Tat export inh: -32; AddAB inh: 27*; E coli growth-1: 20*; AddAB conf: 11; RecBCD counter: 16*; Bact viability: 7; RecBCD conf: 6; Ecoli viability: 9; AddAB phage OD: 8

How did COc1ccc(C=Nn2c(=S)n(C)c3ccccc32)cc1OC do in these assays?
E coli growth-2: 0.73

How did O=C(NNC(=S)NC(=O)c1ccccc1[N+](=O)[O-])c1ccccc1O do in these assays?
phage Ecoli inh: 13*; Tat export inh: -6; AddAB inh: 17*; E coli growth-1: 17*; E coli growth-2: 0.44*; AddAB conf: 11; RecBCD counter: 14*; Bact viability: 16; RecBCD conf: 2; Ecoli viability: 6; AddAB phage OD: 14

What do the screens show for `COc1cccc(-n2c(SCc3cc(=O)oc4cc(O)c(O)cc34)nc3ccccc3c2=O)c1`?
phage Ecoli inh: 18*; Tat export inh: 6; AddAB inh: 21*; E coli growth-1: 16*; E coli growth-2: 0.69; AddAB conf: 13*; RecBCD counter: 15*; Bact viability: 17; RecBCD conf: 5; Ecoli viability: 7; AddAB phage OD: 9

Results for O=C(NCc1ccccc1)C1CCN(S(=O)(=O)c2cccc3cccnc23)CC1 ?
phage Ecoli inh: 2; Tat export inh: -1; AddAB inh: 1; E coli growth-1: -2; E coli growth-2: 0.74

How did CC(=NNC(=O)c1cccc([N+](=O)[O-])c1)c1ccco1 do in these assays?
E coli growth-2: 0.7

How did CC(=O)NC(c1cccc([N+](=O)[O-])c1)c1ccc2cccnc2c1O (stereo not given) do in these assays?
phage Ecoli inh: 11; Tat export inh: -5

Results for Cc1ccc(C(=O)NS(=O)(=O)c2ccc(N=NN(C)C)cc2)cc1 ?
phage Ecoli inh: 13*; Tat export inh: -9; AddAB inh: 100*; E coli growth-1: 70*; E coli growth-2: 0.65; AddAB conf: 0; RecBCD counter: -1; Bact viability: -1; RecBCD conf: 0; Ecoli viability: 1; AddAB phage OD: -1

Results for CC(C)(C)C(=O)NC(=S)Nc1ccc(S(=O)(=O)Nc2nccs2)cc1 ?
phage Ecoli inh: 5; Tat export inh: -2; AddAB inh: 3; E coli growth-1: -1; E coli growth-2: 0.65

What do the screens show for `COc1nsnc1NS(=O)(=O)c1ccc(NC(=S)NC(=O)c2ccncc2)cc1`?
phage Ecoli inh: 29*; Tat export inh: 8; AddAB inh: 74*; E coli growth-1: 62*; E coli growth-2: 0.068*; AddAB conf: 76*; RecBCD counter: 24*; Bact viability: 34*; RecBCD conf: 14*; Ecoli viability: 10; AddAB phage OD: 33*

What do the screens show for `NC(=S)N/N=C/c1ccc(C(F)(F)F)cc1`?
phage Ecoli inh: 4; Tat export inh: -4; AddAB inh: 0; E coli growth-1: 2

How did CCc1cn(C2CC(O)C(CO)O2)c(=O)[nH]c1=O (stereo not given) do in these assays?
phage Ecoli inh: 12*; Tat export inh: 4; AddAB inh: 20*; E coli growth-1: 13*; E coli growth-2: 0.62; AddAB conf: 35*; RecBCD counter: 13*; Bact viability: 11; RecBCD conf: 14*; Ecoli viability: 10; AddAB phage OD: 31*

How did O=C(NN=Cc1ccc2c(c1)OCO2)c1ccc(Cn2cc([N+](=O)[O-])cn2)o1 do in these assays?
E coli growth-2: 0.69

Results for COc1ccc(OC)c(NC(=O)Nc2nnc(N3CCCCC3C)s2)c1 (stereo not given) ?
phage Ecoli inh: 13*; Tat export inh: 2; AddAB inh: 13*; E coli growth-1: 13*; E coli growth-2: 0.69; AddAB conf: 2; RecBCD counter: 17*; Bact viability: -2; RecBCD conf: 10; Ecoli viability: 12; AddAB phage OD: -5

How did O=C(NNC(=O)c1cc(-c2ccncc2)nc2ccccc12)c1ccccc1O do in these assays?
phage Ecoli inh: 24*; Tat export inh: -10; AddAB inh: 29*; E coli growth-1: 26*; E coli growth-2: 0.54; AddAB conf: 18*; RecBCD counter: 18*; Bact viability: 15; RecBCD conf: 12*; Ecoli viability: 16; AddAB phage OD: 20

Results for CCn1cc(C(=O)NCc2ccc3c(c2)OCO3)c(=O)c2cc(F)c(N3CCN(C)CC3)cc21 ?
phage Ecoli inh: 16*; Tat export inh: 10; AddAB inh: 99*; E coli growth-1: 98*; E coli growth-2: 0.043*; AddAB conf: 102*; RecBCD counter: 29*; Bact viability: 101*; RecBCD conf: 18*; Ecoli viability: 20; AddAB phage OD: 102*

How did Cc1ccc(C(=O)NC(=S)NNC(=O)COc2ccc([N+](=O)[O-])cc2)cc1 do in these assays?
phage Ecoli inh: -5; Tat export inh: -1; AddAB inh: 1; E coli growth-1: -3; E coli growth-2: 0.64

How did Cc1ccc(C(NC(=O)C(C)C)c2cc([N+](=O)[O-])c3cccnc3c2O)cc1 (stereo not given) do in these assays?
phage Ecoli inh: 3; Tat export inh: -8; AddAB inh: 6; E coli growth-1: 1; E coli growth-2: 0.66
